Where “and” joins values, the source holds several entries; their conditions need not be identical. Equal values may be shown once. Records with an inconclusive call do not appear. Where a call stands in place of a potency, no number is given. More than one record can exist for a structure, and the calls need not agree. Calls of active or inactive are those of the source. Calls come from the whole dose curve; as a rule, active = well fitted curve in the direction sought with a large enough effect; inconclusive = small, poorly fitted or top-dose-only effect, or another doubt; inactive = no such curve, though single readings can be large; an effect the other way counts as inactive or inconclusive.
How the values were obtained:
[1] = Viability qHTS for spleen associated tyrosine kinase inhibitor (SYKi) naive MV4-11 cells (AID 1963823); note: nearly all actives have a fitted effect of over 40% in size
In short: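 SYK inhibitor-naive MV4-11 cells, 500 per well, exposed to compounds for 72 hr at 37 C, 5% CO2. Viability read as CellTiter-Glo luminescence after 10 min at room temperature.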

[2] = Viability qHTS for spleen associated tyrosine kinase inhibitor (SYKi) drug resistant MV4-11 cells (AID 1963824); note: nearly all actives have a fitted effect of over 35% in size
In short: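 CellTiter-Glo luminescence, read 10 min after reagent addition, reports viability after a 72 hr compound exposure. Cells are an MV4-11 line made resistant to SYK inhibition, seeded at 500 per well onto compound-containing plates.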

[3] = Quantitative highthroughput screen to assess conditional lethalithy of NOMO1 cells grown in RPMI1640 with untreated serum (RPMI+s) (AID 1963876); note: nearly all actives have a fitted effect of over 35% in size
In short: (§1)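 Each medium arm—HPLM with 10% dialyzed FBS, or RPMI1640 with 5 mM glucose and 10% untreated or dialyzed FBS—was screened against an 11-point, 3-fold compound titration for 48 h at 37 °C, with CellTiter-Glo luminescence as endpoint.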

[4] = Quantitative highthroughput screen to assess conditional lethalithy of NOMO1 cells grown in RPMI1640 with dialyzed fetal bovine serum (RPMI+ds) (AID 1963877); note: nearly all actives have a fitted effect of over 30% in size; for Viability: series mostly up to about 46 µM
In short: as §1

[5] = Quantitative highthroughput screen to assess conditional lethalithy of NOMO1 cells grown in Human Plasma-Like Medium with dialyzed fetal bovine serum (HPLM+ds) (AID 1963878); note: nearly all actives have a fitted effect of over 35% in size
In short: as §1

[6] = Quantitative highthroughput screen to assess conditional lethalithy of P12 Ichikawa cells grown in Human Plasma-Like Medium with dialyzed fetal bovine serum (HPLM+ds) (AID 1963879); conditions: Potency: viability; note: nearly all actives have a fitted effect of over 35% in size; for Viability: series mostly up to about 46 µM
In short: as §1

[7] = Quantitative highthroughput screen to assess conditional lethalithy of P12 Ichikawa cells grown in RPMI1640 with dialyzed fetal bovine serum (RPMI+ds) (AID 1963880); conditions: Potency: P12-Ichikawa viability; note: nearly all actives have a fitted effect of over 35% in size
In short: as §1

[8] = Quantitative highthroughput screen to assess conditional lethalithy of P12 Ichikawa cells grown in RPMI1640 with untreated serum (RPMI+s) (AID 1963881); conditions: Potency: viability; note: nearly all actives have a fitted effect of over 35% in size; for Viability: series mostly up to about 46 µM
In short: as §1

[9] = Quantitative highthroughput screen to assess conditional lethalithy of SEM cells grown in Human Plasma-Like Medium with dialyzed fetal bovine serum (HPLM+ds) (AID 1963882); note: nearly all actives have a fitted effect of over 35% in size; for Viability: series mostly up to about 46 µM
In short: as §1

[10] = Quantitative highthroughput screen to assess conditional lethalithy of SEM cells grown in RPMI1640 with unreated serum (RPMI+s) (AID 1963883); note: nearly all actives have a fitted effect of over 35% in size
In short: as §1

[11] = Quantitative highthroughput screen to assess conditional lethalithy of SEM cells grown in RPMI1640 with dialyzed fetal bovine serum (RPMI+ds) (AID 1963884); note: nearly all actives have a fitted effect of over 35% in size; for Viability: series mostly up to about 46 µM
In short: as §1

[12] = Cellular viability qHTS for adrenocortical cancer (ACC) cell line SW-13 (AID 1963989); conditions: SW-13 ACC cells viability, CellTiter-Glo, 48 h; activity (max response): stronger effect = lower value; note: nearly all actives have a fitted effect of over 65% in size;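 for activity (max response): cells grown in serum-free medium with ITS supplement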
In short: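 Compound titrations (up to 46 uM final, in DMSO) were applied to SW-13 cells for 48 h at 37C/5% CO2. Reading used CellTiter-Glo after 20 min at room temperature; fitted curves yielded IC50 and efficacy.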

[13] = Cellular viability qHTS for adrenocortical cancer (ACC) cell line NCI-H295R (AID 1963990); note: nearly all actives have a fitted effect of over 60% in size
In short: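 Readout: CellTiter-Glo luminescence, 20 min RT. Exposure: 48 h, 37C/5% CO2. Cells: NCI-H295R, ITS-DMEM serum-free. Range: up to 46 uM. Analysis: 4PL fit, IC50 plus efficacy.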
Potency is the fitted concentration of half-maximal effect.

| SMILES | Potency [1] | Potency [2] | Potency [3] | Potency [4] | Potency [5] | Potency [6] | Potency [7] | Potency [8] | Potency [9] | Potency [10] | Potency [11] | Potency [12] | Potency [13] | activity (max response) [12] | viability (% of control) [1] | viability, % of control [2] | activity change, negative = viability loss [13] |
| --- | --- | --- | --- | --- | --- | --- | --- | --- | --- | --- | --- | --- | --- | --- | --- | --- | --- |
| Cn1cc(CNCC2CCN(c3ncc(C(=O)NO)cn3)CC2)c2ccccc21 | 66.1 nM (active) | 16.6 nM (active) | 372 nM (active) | 332 nM (active) | 296 nM (active) | 264 nM (active) | 372 nM (active) | 235 nM (active) | 132 nM (active) | 148 nM (active) | 132 nM (active) | 1260 nM (active) | 794 nM (active) |  |  |  |  |
| Cc1ccc(CN2CCNCC2)cc1NC(=O)CNc1ccc(F)c(F)c1 | inactive | inactive | inactive | inactive | inactive | inactive | inactive | inactive | inactive | inactive |  |  | inactive | 11.8% (inactive) |  |  |  |
| Cc1cc(-c2ncc(CC(=O)Nc3ccc(-c4cnccn4)cn3)cc2C)ccn1 | 5250 nM (active) | 2060 nM (active) | inactive | inactive | inactive | inactive | inactive | inactive | inactive | inactive | inactive |  | inactive | -24.1% (inactive) |  |  |  |
| NC[C@H](O)c1ccc(O)c(O)c1 | inactive | inactive | inactive | inactive | inactive | inactive | inactive | inactive | inactive | inactive | inactive |  | inactive | -12.7% (inactive) and 7.51% (inactive) |  |  |  |
| C[C@@H]1C(=O)O[C@H]2CC34[C@H]5C[C@@H](C(C)(C)C)C36[C@H](OC(=O)[C@@H]6O)O[C@@]4(C(=O)O5)[C@]21O (some centres undefined) | inactive | inactive | inactive | inactive | inactive | inactive | inactive | inactive | inactive | inactive | inactive |  | inactive | -23.3% (inactive) |  |  |  |
| CCOC(=O)Nc1ccc(NCc2ccc(F)cc2)nc1N | 14800 nM (active) | 16600 nM (active) | inactive | inactive | inactive | inactive | inactive | inactive | inactive |  | inactive |  | inactive | -9.42% (inactive) |  |  |  |
| NC(=O)Cc1cccc(C(=O)c2ccccc2)c1N | inactive | inactive | inactive | inactive | inactive | inactive | inactive | inactive |  |  |  |  |  | 0.0063% (inactive) |  |  |  |
| Cc1c(-c2ccnn2C)cc(C(=O)NCc2ccc(S(C)(=O)=O)cn2)c(=O)n1-c1cccc(C(F)(F)F)c1 | inactive | inactive | inactive | inactive | inactive | inactive | inactive | inactive | inactive |  | inactive |  | inactive | 5.26% (inactive) |  |  |  |
| CC(C)OC(=O)C(C)(C)Oc1ccc(C(=O)c2ccc(Cl)cc2)cc1 | inactive | inactive | inactive | inactive | inactive | inactive | inactive | inactive |  | 10500 nM (active) |  |  | inactive |  |  |  |  |
| CC1=CC(=O)c2ccccc2C1=O | 7420 nM (active) | 4680 nM (active) | inactive | inactive | inactive | inactive | inactive | inactive | 16600 nM (active) |  |  |  | inactive | 13.5% (inactive) |  |  |  |
| COCCOc1nc(-c2ccc(Cl)c(Cl)c2)n(-c2ccc(NC(=O)CCl)cc2)n1 | 2310 nM (active) | 1480 nM (active) | inactive | inactive | inactive | inactive | inactive | inactive | inactive |  |  |  | 199 nM (active) |  |  |  |  |
| CC[C@@]1(O)C(=O)OCc2c1cc1n(c2=O)Cc2cc3cc(O)ccc3nc2-1 | 18.6 nM (active) | 18.6 nM (active) | 118 nM (active) | 148 nM (active) | 83.3 nM (active) | 33.2 nM (active) | 29.6 nM (active) | 29.6 nM (active) |  | 41.8 nM (active) | 46.9 nM (active) | 224 nM (active) | 1580 nM (active) |  |  |  |  |
| Cc1cn[nH]c1 | inactive | inactive and 18.6 µM (active) | inactive | inactive | 16600 nM (active) | inactive | inactive | inactive |  |  | inactive |  | inactive | 12.7% (inactive) and 11.3% (inactive) |  |  |  |
| CC(C)(CO)[C@@H](O)C(=O)NCCC(=O)O | inactive | inactive | inactive | inactive | inactive | inactive | inactive | inactive | inactive |  | inactive |  | inactive | -17.7% (inactive) |  |  |  |
| CCCCCN(C)CCC(O)(P(=O)(O)O)P(=O)(O)O |  |  | inactive | inactive | inactive | inactive | inactive | inactive |  |  | inactive |  |  | -15.6% (inactive) | 73% [at 4.97 µM] (inactive) | 78.4% [at 4.97 µM] (inactive) | -3.37% [at 3.81 µM] (inactive) |
